Experimental data taken from PubChem BioAssay (NCATS).
Records with an inconclusive call do not appear. Calls of active or inactive are those of the source. Unless noted, calls follow the shape of the dose curve; as a rule, active = well fitted curve in the direction sought with a large enough effect; inconclusive = small, poorly fitted or top-dose-only effect, or another doubt; inactive = no such curve, though single readings can be large; an effect the other way counts as inactive or inconclusive.

Columns and labels:
[1] = qHTS assay for measurement of the activity of small molecule inhibitors on Zika virus induced Caspase-3 activity in human iPSC derived neural progenitor cells (hNPCs) (AID 1224857); also: % of control where 0% means no effect; nearly all actives have a fitted effect of over 65% in size
In short: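 Pretreat hNPCs with compound 1 h; infect ZIKV 2 FFU/cell; 6 h 37 C, 5% CO2; Caspase-Glo 3/7, 30 min RT; luminescence; normalize to no-virus and virus-only wells.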

[2] = qHTS assay for measurement of the activity of small molecule inhibitors on Zika virus induced Caspase-3 activity in human astrocytoma cells (AID 1224859);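 also: plate controls were ZIKV-infected untreated cells for no effect and uninfected cells for full effect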
In short: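 Human SNB-19 astrocytoma cells in RPMI 1640 with 10% FBS receive compound one hour ahead of Zika virus at 2 FFU/cell. After 6 h infection, caspase-3/7 activity is detected by Caspase-Glo luminescence.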

[3] = Natriuretic polypeptide receptor (hNpr1) antagonism - Pilot counterscreen GloSensor control cell line (AID 1347045; calls by dose curve; also: series mostly up to about 38 µM; % is scaled to controls: 0 for no effect and ±100 for the full control effect)
In short: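 Cells were first seeded and incubated overnight at 37C, then loaded with 2% GloSensor substrate for 2 h. Compounds were added for 30 min at room temperature, followed by a baseline read, 50 uM SNP and a final read after 20 min.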

[4] = target: Atrial natriuretic peptide receptor 1 (Homo sapiens) (UniProt P16066); assay: Natriuretic polypeptide receptor (hNpr1) antagonism - Pilot screen (AID 1347049; calls by dose curve;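 also: HEK293 cells with hNpr1 and GloSensor cGMP luciferase stimulated by 0.1 nM hNppA; agonist-evoked cGMP luminescence read 20 min after hNppA addition; series mostly up to about 58 µM; % is scaled to controls: 0 for no effect and ±100 for the full control effect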)
Sequence of Atrial natriuretic peptide receptor 1 (Homo sapiens) (P16066 whole entry, looked up): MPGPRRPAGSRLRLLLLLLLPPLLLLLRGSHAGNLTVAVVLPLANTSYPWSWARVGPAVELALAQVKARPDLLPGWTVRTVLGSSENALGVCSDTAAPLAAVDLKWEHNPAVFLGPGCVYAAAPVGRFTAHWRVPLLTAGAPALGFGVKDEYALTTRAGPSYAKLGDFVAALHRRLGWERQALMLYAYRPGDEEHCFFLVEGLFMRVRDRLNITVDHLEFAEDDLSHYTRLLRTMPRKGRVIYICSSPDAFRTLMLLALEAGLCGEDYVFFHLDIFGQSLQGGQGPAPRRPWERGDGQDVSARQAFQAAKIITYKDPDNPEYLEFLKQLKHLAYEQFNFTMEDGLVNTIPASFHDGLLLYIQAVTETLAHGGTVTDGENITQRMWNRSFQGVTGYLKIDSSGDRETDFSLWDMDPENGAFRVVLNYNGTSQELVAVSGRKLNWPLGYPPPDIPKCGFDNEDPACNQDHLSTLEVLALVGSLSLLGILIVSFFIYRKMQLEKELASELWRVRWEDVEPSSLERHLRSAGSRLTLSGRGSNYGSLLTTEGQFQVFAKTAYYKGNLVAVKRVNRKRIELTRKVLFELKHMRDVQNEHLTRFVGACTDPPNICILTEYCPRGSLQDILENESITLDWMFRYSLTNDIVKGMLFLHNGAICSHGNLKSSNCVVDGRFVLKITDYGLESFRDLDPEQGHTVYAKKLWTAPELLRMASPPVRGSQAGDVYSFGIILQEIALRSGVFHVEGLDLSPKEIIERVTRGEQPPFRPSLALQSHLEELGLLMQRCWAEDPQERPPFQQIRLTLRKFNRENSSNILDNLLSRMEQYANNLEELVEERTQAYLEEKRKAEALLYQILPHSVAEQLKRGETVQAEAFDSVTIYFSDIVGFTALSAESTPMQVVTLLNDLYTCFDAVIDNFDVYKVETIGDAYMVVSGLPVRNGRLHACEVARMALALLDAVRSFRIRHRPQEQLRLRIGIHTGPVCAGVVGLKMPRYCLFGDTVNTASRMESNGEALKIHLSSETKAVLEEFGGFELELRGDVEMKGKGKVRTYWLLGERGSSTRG
In short: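 Cells expressing receptor plus cGMP biosensor are seeded and incubated overnight at 37C, then loaded with GloSensor reagent (2% final) at room temperature for 2 h. Library compounds go on for 30 min. A pre-read precedes agonist (hNppA, 0.1 nM final) and a 20-min readout.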

[5] = NS1 protein of Zika virus - qHTS assay to identify small molecule inhibitors in human HEK 293 cells (AID 1347053);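 also: series mostly up to about 46 µM; plate controls were infected untreated cells for no effect and uninfected cells for full effect; nearly all actives have a fitted effect of over 55% in size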
In short: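 TR-FRET signal from two anti-ZIKV NS1 antibodies quantified NS1 in HEK 293 cells 24 h after MR766 infection at MOI = 0.5; compounds were added 1 h before virus. Uninfected cells and infected cells defined the NS1 normalization range.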

[6] = target: T1, Tyrosine-protein phosphatase non-receptor type substrate 1 (Homo sapiens) + Leukocyte surface antigen CD47 (Homo sapiens) (UniProt P78324+Q08722); assay: CD47-SIRPalpha protein protein interaction - Alpha assay qHTS validation (AID 1347059);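 also: bead proximity luminescence from CD47 binding SIRPalpha after compound preincubation with SIRPalpha; % is scaled to controls: 0 for no effect and ±100 for the full control effect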
T1 sequence (P78324 whole entry, looked up, the tested form may be a part): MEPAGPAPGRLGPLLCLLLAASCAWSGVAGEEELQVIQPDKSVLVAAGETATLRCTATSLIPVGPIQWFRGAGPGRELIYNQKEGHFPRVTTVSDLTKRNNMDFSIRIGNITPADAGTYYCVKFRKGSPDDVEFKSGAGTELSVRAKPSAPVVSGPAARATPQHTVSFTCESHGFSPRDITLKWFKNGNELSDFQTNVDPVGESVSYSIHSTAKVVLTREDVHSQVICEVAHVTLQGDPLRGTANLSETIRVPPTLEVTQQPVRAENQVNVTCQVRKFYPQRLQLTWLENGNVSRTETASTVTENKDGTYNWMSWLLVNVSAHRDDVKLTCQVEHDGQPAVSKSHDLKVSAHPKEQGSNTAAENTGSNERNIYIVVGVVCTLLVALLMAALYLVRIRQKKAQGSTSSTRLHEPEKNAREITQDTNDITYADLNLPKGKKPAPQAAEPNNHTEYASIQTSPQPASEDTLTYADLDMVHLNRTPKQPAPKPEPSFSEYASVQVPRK
T1 sequence (Q08722 whole entry, looked up, the tested form may be a part): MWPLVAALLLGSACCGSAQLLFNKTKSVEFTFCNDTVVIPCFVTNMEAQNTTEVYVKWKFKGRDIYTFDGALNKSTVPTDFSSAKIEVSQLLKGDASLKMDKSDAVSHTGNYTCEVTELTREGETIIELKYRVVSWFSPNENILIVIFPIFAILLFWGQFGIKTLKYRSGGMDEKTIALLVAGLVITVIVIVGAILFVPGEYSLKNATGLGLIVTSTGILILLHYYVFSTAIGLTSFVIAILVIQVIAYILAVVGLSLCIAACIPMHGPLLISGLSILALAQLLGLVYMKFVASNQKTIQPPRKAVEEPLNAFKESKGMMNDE
In short: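 In PBS (pH 7.4) with 0.05% IGEPAL CA-630, compound is preincubated with biotin-Avi-SIRPalpha ectodomain before His-CD47 ectodomain and affinity beads are added. Light-protected room-temperature incubations; AlphaScreen readout.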

[7] = target: Parathyroid hormone/parathyroid hormone-related peptide receptor (Homo sapiens) (UniProt Q03431); assay: qHTS for PTHR1 Agonists: Optimization Screen against the NCGC LOPAC library (AID 1347079);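 also: GloSensor cAMP luminescence in HEK-293 GP2 cells expressing human PTHR1 with IBMX; 0% is about no effect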
Sequence of Parathyroid hormone/parathyroid hormone-related peptide receptor (Homo sapiens) (Q03431 whole entry, looked up): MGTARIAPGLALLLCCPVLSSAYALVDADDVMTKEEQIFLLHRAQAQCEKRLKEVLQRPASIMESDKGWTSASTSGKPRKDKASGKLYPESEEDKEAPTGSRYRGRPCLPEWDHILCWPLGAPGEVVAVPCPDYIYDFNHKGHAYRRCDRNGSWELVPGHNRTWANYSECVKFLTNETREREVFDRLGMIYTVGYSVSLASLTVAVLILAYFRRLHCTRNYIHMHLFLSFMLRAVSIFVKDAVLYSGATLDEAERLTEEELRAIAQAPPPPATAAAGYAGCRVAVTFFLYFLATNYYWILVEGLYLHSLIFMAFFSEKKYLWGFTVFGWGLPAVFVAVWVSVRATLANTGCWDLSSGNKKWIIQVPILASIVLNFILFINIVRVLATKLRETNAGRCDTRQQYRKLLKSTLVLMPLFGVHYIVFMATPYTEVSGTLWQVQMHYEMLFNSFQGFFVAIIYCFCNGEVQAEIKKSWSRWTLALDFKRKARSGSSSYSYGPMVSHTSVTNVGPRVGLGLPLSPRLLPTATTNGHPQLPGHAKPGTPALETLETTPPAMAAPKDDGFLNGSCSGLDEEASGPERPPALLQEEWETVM
In short: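 HEK-293 GP2 cells, PTHR1 + GloSensor cAMP; 3000 cells/well, o/n. Luciferin + IBMX 0.5mM each (stock), 1 hr 37C. Cpd titration, 1 hr 37C. Lum after 15 min RT. Ctrl M-PTH(1-15) top 10uM.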

[8] = qHTS of pediatric cancer cell lines to identify multiple opportunities for drug repurposing: Primary screen for TC32 cells (AID 1347089); also: nearly all actives have a fitted effect of over 60% in size; also: potency is read from the fitted curve at half-maximal effect
In short: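 In the primary qHTS, MIPE compounds were tested at 11 concentrations (0.78 nM to 46 µM) and NPC compounds at 8 (0.59 nM to 46 µM) on TC32 cells for 48 h. CellTiter-Glo luminescence gave viability.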

[9] = qHTS Assay for Identifying Gametocytocidal Compounds (AID 743244); also: potency is read from the fitted curve at half-maximal effect;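 as to max response: % is scaled to controls: 0 for no effect and ±100 for the full control effect; actives lower the fluorescent signal which means gametocytes are killed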; conditions: P. falciparum 3D7 stage III-V gametocytes, alamarBlue, 72 h; max response: active compounds read low
In short: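 Compounds are pinned into medium, gametocytes (stage III–V, 3D7, 20,000 cells/well) added, and plates held 72 h at 37 °C in 5% CO2. AlamarBlue follows for 24 h before fluorescence reading.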

[10] = P-glycoprotein substrates identified in KB-8-5-11 adenocarcinoma cell line, qHTS therapeutic library screen (AID 1346987); also: nearly all actives have a fitted effect of over 65% in size; also: potency is read from the fitted curve at half-maximal effect
In short: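 Luminescence from CellTiter-Glo, read 5 min after addition, quantified survival of KB-8-5-11 (P-gp-overexpressing) cells exposed to compounds for 72 h. AC50 was derived from concentration-response curves.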

[11] = target: T1, Tyrosine-protein phosphatase non-receptor type substrate 1 (Homo sapiens) + Leukocyte surface antigen CD47 (Homo sapiens); assay: CD47-SIRPalpha protein protein interaction - LANCE assay qHTS validation (AID 1347057; active = well fitted curve in the direction sought with a large enough effect in the signal ratio, with a control signal flat, not every such curve was filed as active; the % refers to the signal ratio; also: series mostly up to about 38 µM; 0% is about no effect)
In short: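 Inhibition of soluble CD47/SIRPalpha ectodomain association by titrated compounds, measured as 665/615 nm time-resolved FRET ratio after sequential 30 min room-temperature incubations.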

[12] = target: T1, Tyrosine-protein phosphatase non-receptor type substrate 1 (Homo sapiens) + Leukocyte surface antigen CD47 (Homo sapiens); assay: CD47-SIRPalpha protein protein interaction - HTRF assay qHTS validation (AID 1347058; active = well fitted curve in the direction sought with a large enough effect in the signal ratio, not every such curve was filed as active; the % refers to the signal ratio; also: series mostly up to about 38 µM; 0% is about no effect)
In short: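 Soluble extracellular domains (6His-CD47, Avi-tag-biotinylated SIRPalpha) in PBS pH 7.4 with 0.05% IGEPAL CA-630. Compounds were preincubated 30 min at RT with CD47 and anti-His-Eu, then SIRPalpha and SAV-XL665 were added. TR-FRET 665/615 ratio.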

CN(C)c1cc2c(Nc3ccc4c(cnn4Cc4ccccc4)c3)ncnc2cn1
inactive: Potency [1] | outcome [2] | Potency [3] | Potency [4] | Potency [5] | Potency [6] | outcome [7]

COC(=O)CCCCC(CCSS/C(CCO)=C(\C)N(C=O)Cc1cnc(C)nc1N)SC(C)=O (stereo not drawn)
inactive: Potency [1] | outcome [2] | Potency [5] | Potency [8]

CO[C@@H]1[C@@H](OC)[C@H](C)[C@@](O)(CC(=O)O)O[C@H]1[C@H](C)[C@H]1O[C@@]2(CC[C@@](C)([C@H]3CC[C@@](C)([C@@H]4O[C@@H]([C@H]5O[C@](C)(O)[C@H](C)C[C@@H]5C)C[C@@H]4OC4C[C@H](OC)[C@@H](OC)[C@H](C)O4)O3)O2)C[C@H](O)[C@H]1C (stereo partly drawn)
inactive: Potency [1] | outcome [2]
active: Potency [9] 0.0935 µM | Potency [10] 8.2 µM | Potency [8] 1.87 µM

CC(=O)N(CC(=O)N(C)C)c1ccccc1
inactive: Potency [1] | outcome [2] | Potency [5] | Potency [8]

Cc1cc(OCCOCC[N+](C)(C)Cc2ccccc2)ccc1C(C)(C)CC(C)(C)C
active: Potency [9] 7.08 µM | Potency [8] 26.4 µM
inactive: Potency [1] | outcome [2] | Potency [10]

OCc1cccnc1
inactive: max response [9] -22.7% | Potency [1] | outcome [2] | Potency [10] | Potency [8]

CCCCCCCCCCCCCCCC[N+](C)(C)Cc1ccccc1
inactive: Potency [1] | outcome [2] | Potency [10]
active: Potency [9] 7.08 µM

O=C1c2ccccc2CCc2ccccc21
inactive: Potency [1] | outcome [2] | Potency [5] | Potency [8]

O=c1[nH]c2ccccc2c(=O)n1CCCl
inactive: Potency [1] | outcome [2] | Potency [5] | Potency [8]

CN(C)C(=O)CNC(=O)Cc1ccccc1
inactive: max response [9] 15% | Potency [1] | outcome [2] | Potency [10] | Potency [8]

O=C(O)c1cn(C2CC2)c2cc(Cl)c(F)cc2c1=O
inactive: Potency [1] | outcome [2] | Potency [5] | Potency [8]

CCCCOCCOC(=O)c1cccnc1
inactive: Potency [1] | outcome [2] | Potency [5] | Potency [8]

CO/N=C(/C(=O)N[C@@H]1C(=O)N2C(C(=O)O)=C(Cn3nnc(C)n3)CS[C@H]12)c1csc(N)n1
inactive: max response [9] -11.7% | Potency [1] | outcome [2] | Potency [10] | Potency [8]

Clc1ccc2c(c1)N=C(N1CCNCC1)c1ccccc1N2
inactive: Potency [1] | outcome [2] | Potency [4] | Potency [5] | outcome [11] | outcome [12] | Potency [6] | outcome [7]
